Screening results from PubChem.
CYP2C9 inhib: inhibitors of human CYP2C9; hit rate 20% among 96,000; P11712; inhibition, % at 5 µM; AID 777; CYP2C9 Supersomes, luciferin-H conversion, luminescence;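 active = blocking of liver enzyme CYP2C9 beyond about 50% at 5 µM, limit read from the data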
CYP2C19 activ: cytochrome P450 2C19 (human) activation; activation factor at 5 µM; 96,000 tested, under 10 active; P33261; recombinant CYP2C19, luciferin-H EGE luminescence; stronger effect = higher value; 0 = fully inhibited enzyme, 1 = untreated enzyme;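 active = activation factor of at least 2 at 5 µM in the primary screen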;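 also: 0 = wells with 2.5 mM tranylcypromine and 1 = vehicle-only wells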
PLAP activator: activates human placental alkaline phosphatase | P05187 | purified PLAP enzyme, luminescent substrate read-out; stronger effect = higher value | activation fold at 20 µM | hit rate 1.2% among 96,000 | AID 696; in the data active = activation fold above about 2
Target sequence (P05187 whole entry, looked up): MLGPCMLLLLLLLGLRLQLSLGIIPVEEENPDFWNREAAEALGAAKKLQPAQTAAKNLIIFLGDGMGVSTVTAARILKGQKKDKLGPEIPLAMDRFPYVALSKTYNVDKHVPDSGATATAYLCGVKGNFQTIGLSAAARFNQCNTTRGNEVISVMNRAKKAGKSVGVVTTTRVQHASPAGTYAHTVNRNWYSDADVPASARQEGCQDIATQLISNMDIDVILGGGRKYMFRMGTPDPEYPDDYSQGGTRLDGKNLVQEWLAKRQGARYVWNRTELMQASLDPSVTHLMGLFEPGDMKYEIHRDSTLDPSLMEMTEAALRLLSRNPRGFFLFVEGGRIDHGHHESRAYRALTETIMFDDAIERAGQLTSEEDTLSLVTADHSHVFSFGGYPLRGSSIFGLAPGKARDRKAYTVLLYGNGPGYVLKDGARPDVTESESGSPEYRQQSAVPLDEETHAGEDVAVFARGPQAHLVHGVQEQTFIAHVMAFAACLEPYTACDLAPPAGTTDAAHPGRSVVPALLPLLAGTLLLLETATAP
CYP2C9 activ: CYP2C9 (human) activation | P11712 | recombinant CYP2C9, luciferin-H conversion, luminescence; stronger effect = higher value; factor 1 = untreated enzyme, 0 = blocked | activation factor at 5 µM | hit rate 1.4% among 96,000;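 active = activation factor of 2 or more for CYP2C9 at a 5 µM dose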;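 also: 0 = sulfaphenazole-blocked wells and 1 = vehicle-only wells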
CYP2C19 inhib: human CYP2C19 inhibition; P33261; CYP2C19 Supersomes, luciferin-H EGE luminescence, 30 min; inhibition, % at 5 µM; hit rate 21% among 96,000; AID 778;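 active = CYP2C19 inhibition above a set limit at 5 µM in the primary screen, cut at about 50% in these data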;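 also: plate controls were negative control wells for no effect and 2.5 mM tranylcypromine positive control for full effect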
Active calls of the source: *. This is a sample that favours compounds with a hit; in the whole collection about 31% have one here.

CC1(C)CC2CC(C)(CN2C(=O)CCCN2C(=O)c3ccccc3C2=O)C1 (centres undefined) was read as CYP2C9 inhib 8, CYP2C19 activ 0.1, PLAP activator 1.5, CYP2C9 activ 0.9 and CYP2C19 inhib 86*.
Cc1sc2nc(CN3CCOCC3)nc(NS(=O)(=O)c3ccc4c(c3)OCCO4)c2c1C was read as CYP2C9 inhib 80*, CYP2C19 activ 0.7, PLAP activator 1.6, CYP2C9 activ 0.2 and CYP2C19 inhib 31.
CCOC(=O)c1ccc(NC(=O)CCOc2ccccc2)cc1 was read as CYP2C9 inhib 55*, CYP2C19 activ 0.9, PLAP activator 0.9, CYP2C9 activ 0.4 and CYP2C19 inhib 12.
For Cc1cnc(C(=O)Nc2ccccc2-c2nnn(CC(=O)NC3CCCC3)n2)cn1 the results were CYP2C9 inhib 25, CYP2C19 activ 1.1, PLAP activator 1.2, CYP2C9 activ 0.8 and CYP2C19 inhib -13.
For O=S(=O)(c1ccc2c(c1)OCCO2)N1CCC(c2nc3ccc(Cl)cc3[nH]2)CC1 the results were CYP2C9 inhib -111, CYP2C19 activ 0.2, PLAP activator 1.5, CYP2C9 activ 2.1* and CYP2C19 inhib 84*.
Screening CCC/C(=N/NC(=O)c1csc(C)c1C)c1ccc(Cl)s1 returned CYP2C9 inhib 0, CYP2C19 activ 0.7, PLAP activator 0.8, CYP2C9 activ 1 and CYP2C19 inhib 31.
Screening CC(C)C(=O)Nc1cccc(C(=O)Nc2ccccc2C(=O)O)c1 returned CYP2C9 inhib 83*, CYP2C19 activ 1, PLAP activator 1.3, CYP2C9 activ 0.2 and CYP2C19 inhib -5.
Screening Nc1nc2ccc(Oc3ccccc3)cc2s1 returned CYP2C9 inhib 71*, CYP2C19 activ 0.3, PLAP activator 1.1, CYP2C9 activ 0.3 and CYP2C19 inhib 68*.
For CCc1cccc(NC(=O)Cn2ncn3c(cc4ccccc43)c2=O)c1 the results were CYP2C9 inhib 16, CYP2C19 activ 1, PLAP activator 1, CYP2C9 activ 0.8 and CYP2C19 inhib -2.
Cc1ccc2[nH]c(=O)c(CN(Cc3nnnn3C3CCCC3)C3CCCCC3)cc2c1 was read as CYP2C9 inhib 10, CYP2C19 activ 0.9, PLAP activator 1, CYP2C9 activ 0.9 and CYP2C19 inhib 10.
`CCCCC(CC)CNC(=O)CN(C)S(=O)(=O)c1cccc2nsnc12` (centres undefined) gave CYP2C9 inhib 26, CYP2C19 activ 0.8, PLAP activator 1, CYP2C9 activ 0.7 and CYP2C19 inhib 23.
Screening CN(C)CCCN1C(=O)C(=O)/C(=C(/O)c2ccc3c(c2)OCCO3)C1c1ccco1 (centres undefined) returned CYP2C9 inhib -3, CYP2C19 activ 1.1, PLAP activator 1, CYP2C9 activ 1 and CYP2C19 inhib -11.
Nc1nc(CSc2nc3ccccc3[nH]2)nc(N2CCOCC2)n1 was read as CYP2C9 inhib 28, CYP2C19 activ 1, PLAP activator 1, CYP2C9 activ 0.7 and CYP2C19 inhib -3.
`Cc1noc(C)c1CSc1nc2ccccc2n1C` gave CYP2C9 inhib 62*, CYP2C19 activ 0.1, PLAP activator 1, CYP2C9 activ 0.4 and CYP2C19 inhib 89*.
For CN(C(=O)c1ccncc1)c1nnc(-c2ccncc2)s1 the results were CYP2C9 inhib 94*, CYP2C19 activ 0, PLAP activator 1.2, CYP2C9 activ 0.1 and CYP2C19 inhib 96*.
O=C(CC(O)(c1ccccc1)C(F)(F)F)c1cccs1 (centres undefined) was read as CYP2C9 inhib 22, CYP2C19 activ 0.6, PLAP activator 0.8, CYP2C9 activ 0.8 and CYP2C19 inhib 44.
`O=C1c2ccccc2C(=O)N1CCSc1n[nH]c(=S)s1` gave CYP2C9 inhib 82*, CYP2C19 activ 0.9, PLAP activator 1.1, CYP2C9 activ 0.2 and CYP2C19 inhib 6.
`Cc1ccc2nsnc2c1NS(=O)(=O)c1c(C)ccc2nsnc12` gave CYP2C9 inhib 56*, CYP2C19 activ 0.6, PLAP activator 0.9, CYP2C9 activ 0.4 and CYP2C19 inhib 35.
`CC1(C)CC(C(=O)Nc2nccs2)CCO1` (centres undefined) gave CYP2C9 inhib -3, CYP2C19 activ 0.7, PLAP activator 0.8, CYP2C9 activ 1 and CYP2C19 inhib 27.
For CC1=CC=CC2=NC(=O)CC(C)(C(=O)N(CC(=O)NC3CCCC3)c3ccccc3C)N12 (centres undefined) the results were CYP2C9 inhib 0, CYP2C19 activ 1, PLAP activator 1.2, CYP2C9 activ 1 and CYP2C19 inhib 2.
`CN(Cc1nc(-c2ccccn2)no1)S(=O)(=O)c1ccc(Cl)cc1` gave CYP2C9 inhib 14, CYP2C19 activ 0.8, PLAP activator 0.9, CYP2C9 activ 0.9 and CYP2C19 inhib 22.
For Cc1ccc(NS(=O)(=O)c2ccc(NC(=O)C3CCCO3)cc2)cc1 (centres undefined) the results were CYP2C9 inhib 85*, CYP2C19 activ 0.1, PLAP activator 1.2, CYP2C9 activ 0.1 and CYP2C19 inhib 91*.
For CCSc1nnc(NC(=O)CSc2c(Cl)cccc2Cl)s1 the results were CYP2C9 inhib 18, CYP2C19 activ 0.9, PLAP activator 1, CYP2C9 activ 0.8 and CYP2C19 inhib 10.
Screening Cc1ccc2c(c1)nnn2C1CCN(CC(=O)c2ccc(Cl)cc2)CC1 returned CYP2C9 inhib 0, CYP2C19 activ 0.9, PLAP activator 1.1, CYP2C9 activ 1 and CYP2C19 inhib 14.
CCn1c(SCC(=O)N2CCN(c3ccccc3)CC2)nnc1-c1c[nH]c2ccccc12 was read as CYP2C9 inhib -11, CYP2C19 activ 0.4, PLAP activator 1.5, CYP2C9 activ 1.1 and CYP2C19 inhib 64*.
`C/C(N)=C(/C#N)C(=O)COC(=O)CCSc1ccccc1Cl` gave CYP2C9 inhib 0, CYP2C19 activ 0.4, PLAP activator 0.9, CYP2C9 activ 1 and CYP2C19 inhib 64*.
For O=C(c1noc2c1CCCC2)N1CCCCC1 the results were CYP2C9 inhib 9, CYP2C19 activ 0.8, PLAP activator 0.9, CYP2C9 activ 0.9 and CYP2C19 inhib 20.
For CC1=C(C(=O)Nc2ccc([N+](=O)[O-])cc2)C(c2cccc(C(F)(F)F)c2)NC(=S)N1c1ccccc1 (centres undefined) the results were CYP2C9 inhib 89*, CYP2C19 activ 0.9, PLAP activator 1, CYP2C9 activ 0.1 and CYP2C19 inhib 15.
`Cc1nc(CSc2nnc3scc(-c4ccc(Cl)cc4)n23)cs1` gave CYP2C9 inhib 31, CYP2C19 activ 0.4, PLAP activator 0.9, CYP2C9 activ 0.7 and CYP2C19 inhib 60*.
Cc1cc(C)n2nc(SCC(=O)N(C)c3ccccc3)nc2n1 was read as CYP2C9 inhib -18, CYP2C19 activ 1.1, PLAP activator 1.3, CYP2C9 activ 1.2 and CYP2C19 inhib -9.
